Bioassay records deposited in PubChem by National Center for Advancing Translational Sciences (NCATS).
gsp agonist = gsp mutant agonism. gsp mutant cells, cAMP HTRF, 30 min. Potency, µM (top dose mostly 76.9 µM), inactives show at the top dose activation (cAMP increase), usual class: activators. 340,000 compounds, 0.13% hits; active = well fitted activation curve with a large enough effect; inconclusive = small, poorly fitted or top-dose-only effect, or another doubt; inactive = no such curve, though single readings can be large or run the other way; cell line not stated here;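 note: phosphodiesterase inhibitor Ro 20-1724 added with compounds to block cAMP breakdown; potency is the fitted concentration of half-maximal effect; nearly all actives have a fitted effect of over 60% in size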
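Cells stably selected in G418 were plated at 2000/well, grown 16-24 hr, then given compounds in DMSO with the PDE inhibitor […] (300 uM solution added) for 30 min at 37C; cAMP was read by HTRF.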
TCR act = T cell receptor activation; primary human leukocytes, anti-CD3, IL-2 HTRF, 48 h; Potency, µM (highest dose often 9.22 µM), without a hit: at the highest dose activation of IL-2 secretion, usual class: activators; 330,000 tested, under 10 active; active = well fitted activation curve with a large enough effect; inconclusive = small, poorly fitted or top-dose-only effect, or another doubt; inactive = no such curve, though single readings can be large or run the other way; note: % of control where 0% means no effect
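IL-2 produced over 48 hr by a-CD3 bead-stimulated primary human leukocytes exposed to compounds was detected with a homogeneous time-resolved FRET immunoassay, 665nm acceptor signal after 320nm excitation.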
Pin1 inh = inhibitors of human Pin1; AID 504891; 390,000 compounds, 0.009% hits; Pin1 FP peptide displacement, HiFluor488, 10 min; Q13526; Potency, µM (highest dose often 115 µM), inactives show at the highest dose activity, negative = inhibition, usual class: inhibitors; active = well fitted inhibition curve with a large enough effect in the polarisation, with a control signal flat, not every such curve was filed as active; inconclusive = small, poorly fitted or top-dose-only effect, or effect the other way, or a change in a side signal; inactive = no such curve, though single readings can be large or run the other way; the % refers to the polarisation; note: potency is the fitted concentration of half-maximal effect; % is set by controls: 0 for no effect and ±100 for the full control effect
Target sequence (Q13526 whole entry, looked up): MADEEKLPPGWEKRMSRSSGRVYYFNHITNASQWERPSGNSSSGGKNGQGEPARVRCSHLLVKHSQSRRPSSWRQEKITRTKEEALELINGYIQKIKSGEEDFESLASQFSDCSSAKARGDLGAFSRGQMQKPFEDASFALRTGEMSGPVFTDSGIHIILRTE
gsp antag = antagonists of gsp mutant (McCune-Albright syndrome). gsp-mutant cells, cAMP HTRF, 30 min. Potency, µM (top dose mostly 76.9 µM), for inactives: top-dose activity change, negative = inhibition, actives largely listed as inhibitors. 340,000 compounds, 0.4% hits. AID 624288; calls by dose curve; cell line not stated here;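 note: intracellular cAMP measured with PDE inhibitor Ro 20-1724 present during compound exposure; potency is the fitted concentration of half-maximal effect; % is set by controls: 0 for no effect and ±100 for the full control effect; nearly all actives have a fitted effect of over 65% in size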
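Cells, 2000/well, grown 16–24 h in DMEM 10% FBS with 0.5 mg/ml G418, then compounds plus […] (300 uM addition stock), 30 min at 37C. cAMP read by HTRF (cAMP-d2 and anti-cAMP antibody-K in lysis buffer) after 30 min RT.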
TSHR antagonist = blocks TSH signaling through the human TSH receptor; P16473; AID 504810; TSHR-expressing cells, TSH-stimulated cAMP HTRF, 2 h; hits give low values; activity change, negative = inhibition, % at 11.5 µM; 330,000 compounds, 0.2% hits;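 active = activity change below a set negative limit, meaning inhibition stronger than a set level, cut at about -70% in these data; inconclusive = activity change between two set negative limits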; note: % is set by controls: 0 for no effect and ±100 for the full control effect
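Inhibition of cAMP made by TSHR-expressing cells under TSH stimulation (4nM final, EC80; 2 h, 37 deg C) is quantified with a one-step lysis HTRF kit, anti-cAMP cryptate versus cAMP-d2.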
Active calls of the source: *; ? = inconclusive; / = no result shown; [ ] = dose if it differs, or a comment. Most compounds without a hit are left out; they make up all but 0.63% or so of the library.

SMILES	gsp agonist	TCR act	Pin1 inh	gsp antag	TSHR antagonist
COc1ccc(-n2nc(C(=O)NCC(=O)Nc3cc(OC)c(OC)c(OC)c3)c3ccccc3c2=O)cc1OC	?	2%	18%	-21%	-117*
[N-]=C=C1C(=S)NC(=O)[C@H]([n+]2ccccc2)[C@H]1c1ccc(Cl)cc1	20µM*	-3%	-16%	5%	37
COc1ccccc1NC(=O)c1nn(-c2ccc(OC(F)(F)F)cc2)ccc1=O	0%	2%	-4%	7%	-5
CC[C@@H](C(=O)[C@@H](C)[C@@H](O)[C@H](C)CCc1ccc(C)c(O)c1C(=O)O)[C@H]1O[C@](CC)([C@H]2CC[C@](O)(CC)[C@H](C)O2)C[C@@H]1C	/	4%	-18%	-21%	-84*
c1ccc2[nH]c(C3CC3)nc2c1	-28%	6%	4%	-8%	4
CCN(c1ccccc1)S(=O)(=O)c1ccc(NC(=O)c2nc(S(C)(=O)=O)ncc2Cl)cc1	-23%	-2%	16%	-2%	-89*
FC(F)(F)c1nc(=S)c2ccccc2[nH]1	2.2µM*	-48%	-6%	25%	34
Cc1cc(C)n(S(=O)(=O)c2cc(Cl)ccc2Cl)n1	-16%	-3%	-9%	-11%	5
O=C(Nc1ccc(C(=O)Oc2ccccc2)c(O)c1)c1ccco1	8%	/	-7%	35µM*	-34
O=c1[nH]c(C2CCN(S(=O)(=O)c3cccc(Cl)c3)CC2)nc2c1nnn2Cc1ccccc1	-16%[15.4 µM]	-6%	18%	0%	-103*
Cc1ccc(C)c(OCC(=O)N2CCOCC2)c1	-14%	-3%	-4%	1%	9
Cc1ccccc1CS(=O)(=O)c1ncc(Cl)c(C(=O)Nc2ccc(F)cc2)n1	?	4%	-3%	4%	-74*
CN(CC(=O)Nc1cccc(C#N)c1)S(=O)(=O)c1cc2c(cc1Cl)NC(=O)CO2	/	/	4%	/	/
N#CC1=C(N)N2C(=C(C#N)C1c1cccc(Br)c1)Nc1ccccc12 (centres undefined)	0%[15.4 µM]	-8%[46.1 µM]	6%	3%	0
CCN(Cc1ccccc1)C(=O)Cn1c(=O)oc2ccccc21	-4%[15.4 µM]	1%	0%	/	2
COc1cc(OC)cc(-n2nnnc2SCC(=O)NC2CCCC2)c1	-5%	-4%	1%	3%	-6
CCOC(=O)c1c(NC(=O)C(C)OC(=O)c2ccc(NC(=O)CC#N)cc2)sc2c1CCCC2 (centres undefined)	4%	1%	56%	-15%	7
Cc1ccc2[nH]c(O)c(N=NC(=O)c3ccc(NS(=O)(=O)c4cccs4)cc3)c2c1	-145%	5%	?	-33%	-4
Cc1ccc(Sc2nc(-c3ccccc3)nnc2C(F)(F)F)cc1	-29%	-29%	-3%	15%	-4
O=C(Nc1cccc(F)c1)Nc1cccc(Cl)c1	-19%	3%	0%	-18%	-26
Cc1ccc(C)c(-n2c(Cc3cc(=O)[nH]c(=O)[nH]3)nnc2SC(C)C)c1	-2%	-7%	-13%	2%	1
CC1(C)Cc2c(ccc3ccccc23)/C(=C/C(=O)N2CCCCC2)N1	-5%	5%	56%	35µM*	2
c1ccc(OCCn2c(-c3ccco3)nc3ccccc32)cc1	3%	3%	28%	-18%	5
COc1cc(OC)cc(C(=O)N(Cc2ccco2)Cc2cccs2)c1	/	/	-6%	/	/
S=c1[nH]nc(-c2cccnc2)n1-c1ccc2c(c1)OCCO2	2%[15.4 µM]	-1%	4%	/	-14
SMILES	gsp agonist	TCR act	Pin1 inh	gsp antag	TSHR antagonist
CCOc1ccc(CNC(=O)C2CCN(S(=O)(=O)c3c(C)noc3/C=C/c3ccc(C)cc3)CC2)cc1OC	/	/	-9%	/	/
CC(=O)OCCCN1c2ccccc2Nc2nnc(-c3ccccc3)cc21	-11%	-12%	0%	40µM*	-6
COc1ccc(C)cc1NC(=O)c1ccccc1NS(=O)(=O)c1ccc(Cl)s1	8%	3%	-5%	35µM*	-76*
Cc1ccc(CCNC(=O)C2CCN(S(=O)(=O)c3cccc4cccnc34)CC2)cc1	-17%	5%	4%	-13%	-107*
CC1CCCN(S(=O)(=O)c2csc(C(N)=O)c2)C1 (centres undefined)	-2%	11%	0%	4%	-140*
C(=N\Nc1nc(Nc2ccccc2)nc(N2CCOCC2)n1)/c1c[nH]c2ccccc12	1%	3%	4%	-24%	-9
CCCCNc1c(-c2ccc(OC)c(SC(C)CC)c2)nc2ccc(C)cn12 (centres undefined)	/	-7%	?	28µM*	-37
COc1ccc(CCNC(=O)c2ccc(N(C)S(=O)(=O)c3ccc(C)cc3)cc2)cc1OC	6%	6%	8%	28µM*	-2
COC(=O)c1cc(-c2c[nH]c3ccccc23)n[nH]1	1%	2%	0%	-2%	-86*
COC(=O)c1c(-c2ccco2)csc1NC(=O)C1CC=CCC1C(=O)O (centres undefined)	32µM*	-2%	15%	-4%	-7
O=c1[nH]c(=S)[nH]c2c1CN(Cc1ccc(F)cc1)CC2	5%	-1%	-3%	7%	-139*
N#CC(C#N)=C1C=CC=CN1/C(=C\c1ccco1)C(=O)c1ccccc1	?	2%[46.1 µM]	-7%	27%	?
Cc1cc(O)c(C=O)c2c1C(=O)Oc1c(CO)c(O)c3c(c1O2)C(O)OC3=O (centres undefined)	/	1%	3.2µM*	-2%	-47
Cc1cc(C)cc(C(=O)NC(CC(N)=O)c2ccc(N3CCN(c4ccccn4)CC3)c([N+](=O)[O-])c2)c1 (centres undefined)	/	-1%	-4%	-4%	-1
Cc1cc(C)n2nc3nc4c(cc3c2n1)CCCC4	14µM*	0%	?	19%	-12
COc1ccc(-c2nc3ccccc3nc2-c2ccccc2)cc1OC	-6%[15.4 µM]	/	1%	-14%	-10
CN(C)c1ccc(NC(=S)c2ccc3ccccc3n2)cc1	-10%	0%	3%	4%	-91*
CCC1(C)Cc2c(sc3c2c2ncnn2c2nnc(SCC(=O)NCc4ccco4)n32)CO1 (centres undefined)	2.8µM*	-3%	1%	-1%[15.4 µM]	40
O=C(N/N=C/c1ccccc1O)C1CC(=O)N(c2ccc(F)cc2)C1 (centres undefined)	-5%[15.4 µM]	-1%	-8%	-5%	-6
Cc1ccc(NC(=O)CSc2ncn[nH]2)cc1S(=O)(=O)N1CCOCC1	-6%	-1%	4%	1%	-5
O=C(CN1C(=O)CSc2ccc(S(=O)(=O)N3CCOCC3)cc21)N1CCCCC1	?	3%	0%	1%	-11
